# Assay results published in PubChem BioAssay (NCATS).
# Records with an inconclusive call do not appear. Where a call stands in place of a potency, no number is given. Active and inactive are the calls of the source. Calls come from the whole dose curve; as a rule, active = well fitted cell-killing curve with a large enough effect; inconclusive = small, poorly fitted or top-dose-only effect; inactive = flat fitted curve, though single readings scatter.
# Test: Vero cells viability qHTS for Zika virus inhibitors (AID 1347167)
# Settings: cytotoxicity counter-screen (Zika); series mostly up to 45.9 µM
# Outline: (§1)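 Compounds were tested in concentration series on cells grown in DMEM containing 4% FBS. After 24 to 48 hours, cellular ATP was measured by luminescence with CellTiter Glo.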
row,SMILES,Potency
1,Nc1ccc(-c2ccc3ccccc3n2)cc1,inactive
2,Cn1cc(C(F)(F)F)nc1-c1ccc(OCC(O)CNCCOc2ccc(O)c(C(N)=O)c2)cc1 (configuration not stated),inactive
3,Nc1nc2ccc(Cl)cc2c2nc(-c3ccco3)nn12,inactive
4,O=C1NC(=O)c2cc(Nc3ccccc3)c(Nc3ccccc3)cc21,inactive
5,CNC(=O)c1cc2c(cn1)[nH]c1ccccc12,inactive
6,CCCC[C@@]1(C2CCCC2)Cc2cc(OCC(=O)O)c(Cl)c(Cl)c2C1=O,inactive
7,O=c1[nH]c(=S)[nH]c(-c2ccccc2)c1Cc1c(O)ccc2ccccc12,inactive
8,COc1cc2c(CCNC(C)=O)c[nH]c2cc1O,inactive
9,C=CCN1CCc2c(cc(O)c(O)c2Br)[C@@H](c2ccccc2)C1,inactive
10,CCCc1c(OCCCOc2ccc(OCC(=O)O)cc2)ccc(C(C)=O)c1O,inactive
11,Cn1c(=O)c2[nH]c(-c3ccc(S(=O)(=O)O)cc3)nc2n(C)c1=O,inactive
12,CCc1ccc2c(-c3cccc(Cl)c3)nc(=O)n(CC)c2n1,inactive
13,Cc1cccc(C(=O)NCN2CCN(c3ccccc3C#N)CC2)c1,inactive

# Test: HepG2 cells viability qHTS for Zika virus inhibitors (AID 1347168)
# Settings: Zika counter-screen; series mostly up to 45.9 µM
# Outline: as §1
row,SMILES,outcome
1,Nc1ccc(-c2ccc3ccccc3n2)cc1,inactive
2,Cn1cc(C(F)(F)F)nc1-c1ccc(OCC(O)CNCCOc2ccc(O)c(C(N)=O)c2)cc1 (configuration not stated),inactive
3,Nc1nc2ccc(Cl)cc2c2nc(-c3ccco3)nn12,inactive
4,O=C1NC(=O)c2cc(Nc3ccccc3)c(Nc3ccccc3)cc21,inactive
5,CNC(=O)c1cc2c(cn1)[nH]c1ccccc12,inactive
6,CCCC[C@@]1(C2CCCC2)Cc2cc(OCC(=O)O)c(Cl)c(Cl)c2C1=O,inactive
7,COc1cc(/C=C(\C#N)C(=O)Nc2nnc(C(F)(F)F)s2)ccc1OCc1ccc(C(F)(F)F)cc1C(F)(F)F,inactive
8,O=c1[nH]c(=S)[nH]c(-c2ccccc2)c1Cc1c(O)ccc2ccccc12,inactive
9,COc1cc2c(CCNC(C)=O)c[nH]c2cc1O,inactive
10,C=CCN1CCc2c(cc(O)c(O)c2Br)[C@@H](c2ccccc2)C1,inactive
11,CCCc1c(OCCCOc2ccc(OCC(=O)O)cc2)ccc(C(C)=O)c1O,inactive
12,Cn1c(=O)c2[nH]c(-c3ccc(S(=O)(=O)O)cc3)nc2n(C)c1=O,inactive
13,CCc1ccc2c(-c3cccc(Cl)c3)nc(=O)n(CC)c2n1,inactive
14,Cc1cccc(C(=O)NCN2CCN(c3ccccc3C#N)CC2)c1,inactive
